Among all 310,000 compounds or so, about 410 (0.13%) were called active. About 2% were inconclusive and are not listed. The rule behind the calls is not given here. Not all results are given here. Entries with a potency or affinity are not part of this list.
assay: inhibition of RSV-induced cytopathic effect – HEp-2 cells, primary 10 µM value included (AID 2391); details: at 10 µM, stronger effect = higher value

CPE inhibition, inactive:
CCOc1cc(C(=S)N2CCCC2)ccc1O 0.51%
COC(=O)N/N=C/c1ccc(-c2cc(Cl)ccc2Cl)o1 -0.35%
COC(=O)N/N=C/c1ccc(-c2cc(Cl)cc(Cl)c2)o1 42.2%
O=C(c1ccc(F)cc1)N1CCN2C(=O)c3ccccc3C12c1ccc(Cl)cc1 (stereo not given) 73.1%
Cc1ccc(C(=O)N2CCN3C(=O)c4ccccc4C23c2ccccc2)cc1 (stereo not given) 3.84%
Cc1nc2ccccc2nc1OCc1ccc([N+](=O)[O-])cc1 1.85%
Nc1ccc(C(=O)Nc2ccco2)cc1 0.93%
Nc1c(-c2cccs2)cnc2c(-c3ccc(F)cc3)cnn12 10.8%
CCCn1c(SCC(=O)Nc2cc(C)on2)nc2c1c(=O)n(C)c(=O)n2C -0.53%
COc1ccc(S(=O)(=O)N2CCCCC2)cc1NC(=O)C1CC1 -0.43%
O=C(COC(=O)c1cnccn1)c1ccc(C2CCCCC2)cc1 1.84%
Cc1cc(NC(=O)C(C)SCC(=O)OCC(=O)N(C)c2ccccc2)no1 (stereo not given) 0.41%
Cc1cccc(N(Cc2ccccc2)C(=O)CSC(C)C(=O)Nc2cc(C)on2)c1 (stereo not given) 15.8%
CNC(=S)SCCOc1ccccc1 1.7%
COc1ccc(-n2nc(C(=O)NCC(=O)N3CCCC(C)C3)c3ccccc3c2=O)cc1 (stereo not given) 2.49%
CCC(C)NC(=O)c1cc2cc3ccc(OC)cc3nc2o1 (stereo not given) 4.45%
COc1ccc2cc3cc(C(=O)NC4CC4)sc3nc2c1 6.36%
CCc1ccccc1NC(=O)NNC(=O)CCc1ccc(OC)cc1 1.38%
COc1cccc(CNCc2cc(OC)cc(OC)c2)c1 -0.77%
CN(C)c1nc(N/N=C/c2c[nH]c3ccccc23)nc(N2CCOCC2)n1 5.13%
C(=N\Nc1nc(Nc2ccccc2)nc(N2CCOCC2)n1)/c1c[nH]c2ccccc12 38.2%
Cc1ccc(S(=O)(=O)NC2CCSC2=O)cc1C (stereo not given) 0%
Cc1sc(NC(=O)c2ccco2)c(C(c2ccncc2)N2CCOCC2)c1C (stereo not given) 6.19%
COc1cccc(C(c2c(NC(=O)c3ccco3)sc(C)c2C)N2CCOCC2)c1 (stereo not given) 0.09%
COC(=O)c1ccccc1S(=O)(=O)N1CCC(C(=O)OC(C)C(=O)NC(N)=O)CC1 (stereo not given) 1.21%
CCOc1ccc(OCCNC(=O)c2oc3ccccc3c2COC)cc1 2.63%
O=C1CCCCC1C(=O)c1cn(-c2ccc(Cl)c(Cl)c2)nn1 (stereo not given) 1.71%
N#Cc1c(N2CCCCC2)nc(N)c2c(N)nc3c(c12)CC(c1ccccc1)O3 (stereo not given) 18.6%
CN1CCN(C(=O)c2cc3nc(-c4ccccc4)cc(-c4ccccc4)n3n2)CC1 -2.59%
O=C(c1cc2nc(-c3ccccc3)cc(-c3ccccc3)n2n1)N1CCCC1 -1.34%
CC1CCN(C(=O)c2cc3nc(-c4ccccc4)cc(-c4ccccc4)n3n2)CC1 -0.54%
O=C(O)c1cc2nc(-c3ccccc3)cc(-c3ccccc3)n2n1 0.05%
COc1cc(C2C(C#N)=C(N)Oc3c2oc(CO)cc3=O)ccc1OC(C)C (stereo not given) 0.67%
Cc1c(C)c2c(OCC(=O)NCc3ccccn3)cc3c(c2oc1=O)CCC(C)(C)O3 -0.55%
Cn1c(C(O)c2ccccc2)nc(Cl)c1Cl (stereo not given) 2.93%
COc1ccc(-n2c(=O)c3ccccc3n(CC(=O)NC3CCCC3)c2=O)cc1 0.83%
C#CCOCCOCCOCCNc1nc(N2CCOCC2)nc(N2CCN(C(=O)CCCCCCCCCCNC(=O)[C@@H]([C@H](C)O)n3cc(C)nn3)CC2)n1 2.9%
C#CCOCCOCCOCCNc1nc(N2CCN(C(=O)CCCCCCCCCCNC(=O)[C@H](CCCCN)n3cc(C)nn3)CC2)nc(N2CCN(C(=O)CCCCCCCCCCNC(=O)[C@@H]([C@H](C)O)n3cc(C)nn3)CC2)n1 8.35%
CCOc1ccc(C(C)=O)cc1Cn1c(=O)oc2ccccc21 9.32%
O=c1[nH]c(C2CCN(S(=O)(=O)/C=C/c3ccccc3)CC2)nc2c1nnn2Cc1ccccc1 76.1%
O=c1[nH]c(C2CCN(S(=O)(=O)c3ccccc3)CC2)nc2c1nnn2Cc1ccccc1 19.1%
O=c1[nH]c(C2CCN(S(=O)(=O)c3ccccc3F)CC2)nc2c1nnn2Cc1ccc(F)cc1 39%
Cc1ccc(Cn2nnc3c(=O)[nH]c(C4CCN(S(=O)(=O)c5ccccc5F)CC4)nc32)cc1 84.2%
O=c1[nH]c(C2CCN(S(=O)(=O)c3ccc(F)cc3)CC2)nc2c1nnn2Cc1ccc2c(c1)OCCO2 64.8%
O=c1[nH]c(C2CCN(S(=O)(=O)c3ccc4c(c3)OCCO4)CC2)nc2c1nnn2Cc1ccc(F)cc1 63.7%
O=c1[nH]c(C2CCN(S(=O)(=O)c3ccc4c(c3)OCCO4)CC2)nc2c1nnn2Cc1cccc(F)c1 67.8%
Cc1ccc(Cn2nnc3c(=O)[nH]c(C4CCN(S(=O)(=O)c5ccc(F)cc5)CC4)nc32)cc1 13.9%
COC(=O)CC(c1ccc(C#N)cc1)n1c(C)ccc1C (stereo not given) -0.14%
Cc1ccccc1COn1nnc2ccc(S(=O)(=O)N3CCOCC3)cc21 -1.48%
O=C(NC1CCCCC1)N1CCN(c2ncccn2)CC1 2.35%
COc1ccccc1-n1c(SCC(=O)Nc2ccc(Br)cc2)nc(O)cc1=O 0.85%
COC(=O)Nc1ccc(S(=O)(=O)N(CCO)CCO)cc1 -0.61%
Cc1cccc(NC(=O)c2ccc(COc3ccc(Cl)cc3Cl)o2)n1 -0.26%
O=c1[nH]c(C2CCCN(S(=O)(=O)c3ccccc3)C2)nc2c1nnn2Cc1ccc(OC(F)(F)F)cc1 (stereo not given) 1.75%
CC(C)[N+](C)(C)CC#CC(O)(c1ccccc1)c1ccccc1 -0.2%

— PubChem BioAssay AID2391 (Southern Research Specialized Biocontainment Screening …, 2010)
